{"source": "paper PMC5540273", "about": "(PLoS ONE, 2017);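 note: kd values determined as follow-up on hits from a single-replicate KINOMEscan panel screen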", "key": {"PCTK1": {"tested_on": "T1, PCTK1", "T1 construct": "gene CDK16"}, "PCTK2": {"tested_on": "T2, PCTK2", "T2 construct": "gene CDK17"}, "PCTK3": {"tested_on": "T3, PCTK3", "T3 construct": "gene CDK18"}}, "data": [{"smiles": "O=C(Nc1n[nH]c2nc(-c3ccco3)c(Br)cc12)C1CCN(Cc2ccccc2)C1.O=C(O)[C@H](O)[C@@H](O)C(=O)O", "note": "(stereo not drawn) [SB-742034]", "values": [{"measurement": "Kd", "setting": "PCTK1", "value": 150, "unit": "nM"}, {"measurement": "Kd", "setting": "PCTK2", "value": 240, "unit": "nM"}]}, {"smiles": "COc1ccc(Nc2nccc(N3CCC(NC(=O)C(C)c4ccc(Cl)cc4)CC3)n2)cc1", "note": "(stereo not drawn) [GSK1379812]", "values": [{"measurement": "Kd", "setting": "PCTK1", "value": "> 10000", "unit": "nM"}]}, {"smiles": "CC(=O)c1c(C)c2cnc(Nc3ccn(C)n3)nc2n(C2CCCC2)c1=O", "values": [{"measurement": "Kd", "setting": "PCTK3", "value": "> 10000", "unit": "nM"}]}, {"smiles": "Cc1cnc(N)c(/C=C/c2cncc(C(=O)NCCc3ccc(Cl)cc3Cl)c2)c1.Cl", "note": "[GSK190937]", "values": [{"measurement": "Kd", "setting": "PDGFRA", "value": 39, "unit": "nM"}]}, {"smiles": "Cn1cnc2c(N)ncnc21", "note": "[SKF-97623]", "values": [{"measurement": "Kd", "setting": "PDGFRA", "value": "> 10000", "unit": "nM"}]}, {"smiles": "CNc1nc(-c2ccc3c(N)n[nH]c3c2)cc(N2C[C@@H](C(=O)Nc3ccccc3)CC[C@H]2C)n1", "note": "[GSK2298859]", "values": [{"measurement": "Kd", "setting": "PDPK1", "value": 1.7, "unit": "nM"}]}, {"smiles": "CC[C@@H]1CO[C@H](C(=O)Nc2ccccc2)CN1c1cc(-c2ccc3c(N)n[nH]c3c2)nc(NC)n1", "note": "[GSK2376236]", "values": [{"measurement": "Kd", "setting": "PDPK1", "value": 1.7, "unit": "nM"}]}, {"smiles": "Cc1nccc(-c2c(-c3ccc(F)cc3)ncn2CCCN2CCOCC2)n1.Cl", "note": "[SB-282975]", "values": [{"measurement": "Kd", "setting": "PHKG2", "value": "> 10000", "unit": "nM"}]}]}
